This passage reports outcome results from PubChem BioAssay AID463229 (Broad Institute, 2010).

Out of some 2,300 compounds screened, about 2,100 (91%) were called active.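 Rule for the calls: active = compounds raising the signal whose fitted half-maximal concentration is at or below their top tested dose (cut at about 25 µM in these data); inconclusive = flat fit at 30 to 70% activity, or a poor fit; inactive = the rest.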 The set was probably picked from earlier hits. These entries were drawn from the full list. Entries with a potency or affinity are not part of this list.

This test in a line: cytokine-free beta-cell viability effect – INS-1E rat cells, ATP luminescence, cherry pick, counter-screen for beta-cell apoptosis protection project, dose response (AID 463229). Conditions: INS-1E rat beta cells, no cytokines, CellTiter-Glo ATP, 48 h; series mostly up to 26 µM. On the technique in general: The purpose of a counterscreen is to sort out artefacts and off-target activity.
For the compound `CCOc1ccc(/C=N/Nc2ccc(Cl)nn2)c(O)c1`, the compound was called inactive. Regarding `Cc1cc(C)nc(OC(=O)c2ccc(Cl)cc2Cl)n1`, the call was inactive. `Cc1ccc(C(=O)O/N=C/c2c(N3CCOCC3)n(C)c3ccccc23)cc1`: the compound was called inactive. The result for `Cc1ccc2c(C)ccc(O)c2n1` reads “inactive”.

Consider `CCCNC(=O)c1c(N)n(-c2cccc(OC)c2)c2nc3ccccc3nc12`, for which the compound was called inactive. `CC(=O)Nc1ccc(C2=CC(=O)C[C@H](c3ccc4c(c3)OCO4)C2)cc1`: the compound was classed as inactive. On to `FC(F)(F)c1ccccc1NC(=S)N1CCc2ccccc2C1`, for which the call was inactive. In the case of `Fc1ccc(Oc2nc(-c3ccccn3)nc3ccccc23)cc1` it was “inactive”.

As for `O=C(CCCN1C(=O)/C(=C/c2ccccc2)SC1=S)NCCCn1ccnc1`, the call was inactive.

Take `O=[N+]([O-])c1ccc(/C=N/Nc2ccnc3cc(Cl)ccc23)o1`: the call was inactive.

Regarding `CC1(C(=O)OCC(=O)N2c3ccccc3Sc3ccccc32)CC1(Cl)Cl` (stereo not drawn), the outcome was inactive. The result for `Nc1ccc2nn(-c3cccc4ccccc34)nc2c1` reads “inactive”. The result for `CC(=O)Cc1cc(O)c2ccccc2c1OC(=O)c1ccc(Br)cc1` reads “inactive”; that for `Cc1cc2cc(CN3C(=O)c4ccccc4C3=O)ccc2n1C`, “inactive”.

For the compound `Cc1ccc(NC(=O)c2c(-c3c(F)cccc3Cl)noc2C)cc1F`, the compound was called inactive. In the case of `CC(C)(C)c1cc[n+](C2=C([O-])c3ccccc3C(=O)/C2=N\S(=O)(=O)c2ccccc2)cc1` it was “inactive”; in that of `O=C1/C(=N\S(=O)(=O)c2cccs2)C([n+]2ccc(CCCc3ccccc3)cc2)=C([O-])c2ccccc21`, “inactive”; in that of `Cc1ccccc1Nc1c(-c2ccccn2)nc2c(C)cccn12`, “inactive”. Take `COc1cc(NC2CCCCC2O)c2nc(-c3ccc(Cl)cc3)ccc2c1` (stereo not drawn): the result was inactive. In the case of `COc1ccc(NC(=O)CN(C)C(=O)/C=C/c2ccc(S(=O)(=O)N3CCCCCC3)cc2)cc1` it was “inactive”; in that of `CC(C)C[C@H]1CN=C(Nc2ccccc2)N1CCC(C)c1ccccc1` (stereo partly drawn), “inactive”. In the case of `CCC(CC)C(=O)c1c[nH]c(C(=O)NCc2ccccn2)c1` it was “inactive”. The result for `Cc1ccc(C)c(NS(=O)(=O)c2ccc(OCC(=O)NCc3cccnc3)cc2)c1` reads “inactive”; that for `O=C(Cc1ccc([N+](=O)[O-])cc1)Nc1cccnc1`, “inactive”; that for `O=C(NNC(=O)c1ccccc1OCc1ccccc1)c1ccccc1O`, “inactive”. With `C/C(=N\NC(N)=S)c1ccncc1`, the compound was classed as inactive. Consider `C/C(Cn1nnc([N+](=O)[O-])n1)=N\NC(=O)c1ccccc1Cl`, for which the outcome was inactive. The result for `Clc1ccc(SCc2cc(N3CCOCC3)nc(-c3ccccn3)n2)cc1` reads “inactive”; that for `CCN(CC)C(=O)C1CCCN(C(=S)Nc2cccc3ccccc23)C1` (stereo not drawn), “inactive”; that for `CC(C)(C)C(=O)NC(Nc1cccc2cccnc12)C(Cl)(Cl)Cl` (stereo not drawn), “inactive”. In the case of `CCCOc1ccc2c3c(c(=O)oc2c1OCCC)CCCC3` it was “inactive”; in that of `COc1ccc(/C=N/N2CCN(Cc3ccccc3)CC2)cc1`, “inactive”. In the case of `C/C(=N\Nc1nc(C)cc(-c2ccccc2)n1)c1ccc(F)cc1` it was “inactive”; in that of `C/C(=N\Nc1nc(C)cc(-c2ccccc2)n1)c1ccccc1`, “inactive”; in that of `C=CC[C@@H](CC(=O)N(CCO)Cc1ccccc1)C(=O)N[C@H](COC(=O)[C@@H](CC=C)CC(=O)OC(C)(C)C)c1ccccc1`, “inactive”. For `Cc1cc(C)n(-c2nc(NC(C)(C)C)nc(NC(C)(C)C)n2)n1`, the compound was called inactive.

In the case of `NNC(=S)Nc1ccc(OC(F)(F)F)cc1`, the compound was classed as inactive.

`COC(=O)c1sccc1S(=O)(=O)Nc1ccc(N2CCCCC2)cc1`: the compound was called inactive. The result for `COc1ccc(NC(=O)N(C)C[C@H]2Oc3c(NS(=O)(=O)c4ccc(F)cc4)cccc3C(=O)N([C@H](C)CO)C[C@@H]2C)cc1` reads “inactive”; that for `c1ccc(-c2nnc(CSc3ccc4c(c3)OCCO4)o2)cc1`, “inactive”; that for `Fc1cccc(Cl)c1-c1nnc2ccc3ccccc3n12`, “inactive”. As for `Nc1ccc(Nc2ccccc2)cc1`, the result was inactive. `Cc1ccc(S(=O)(=O)Nc2ccc(C(OC(=O)c3ccccc3[N+](=O)[O-])(C(F)(F)F)C(F)(F)F)cc2)cc1`: the result was inactive. On to `CCN(CC)S(=O)(=O)c1cccc(NC(=O)c2cc(-c3cccs3)nn2-c2ccccc2)c1`, for which the result was inactive. In the case of `c1ccc(N2CCN(CC3CCCCC3)CC2)cc1`, the outcome was inactive. As for `CCCCOC(=O)c1ccc(NC(c2ccc(C)cc2)P(=O)(OC)OC)cc1` (stereo not drawn), the compound was classed as inactive. For the compound `COc1ccc(C2CC(c3cccc(C)c3)n3nc(N)nc3N2)cc1` (stereo not drawn), the call was inactive. In the case of `Cc1ccc(C2CC(c3cccc(C)c3)n3nc(N)nc3N2)cc1` (stereo not drawn) it was “inactive”. In the case of `CCOC(=O)CSc1nc2c(c(=O)[nH]1)C(C)(CC)Cc1ccccc1-2` (stereo not drawn) it was “inactive”. The result for `O=C(O)c1ccc(/C=C2\SC(=S)N(Nc3ccccc3)C2=O)cc1` reads “inactive”; that for `CN1N=C(C(C)(C)C)CSC1=Nc1ccccc1`, “inactive”; that for `CC(=O)c1c(C)n(CC(=O)NCc2ccco2)c2ccccc12`, “inactive”. Turning to `Cc1ccc(N2C(=O)CSC2c2cccnc2)c(Cl)c1` (stereo not drawn), the outcome was inactive.

On to `CN(C)c1ccc(NC(=S)NC23CC4CC(CC(C4)C2)C3)cc1`, for which the outcome was inactive. The result for `COc1ccccc1NS(=O)(=O)c1cccc(NC(=O)c2[nH]c(C)c(C(C)=O)c2C)c1` reads “inactive”. The result for `O=C(CC1CC2CCC1C2)NCCc1ccc(Cl)cc1` (stereo not drawn) reads “inactive”; that for `CNC(=S)N(Cc1cccs1)Cc1cc2cc(OC)c(OC)cc2[nH]c1=O`, “inactive”. With `CCN(CC)c1ccc(N=Cc2ccccc2[N+](=O)[O-])cc1`, the compound was classed as inactive. In the case of `CC1CC(=O)N(c2ccc(Br)cc2)C(=O)C1` it was “inactive”; in that of `Cn1cccc1/C=N/NC(=O)Cc1cccs1`, “inactive”. In the case of `CCOC(=O)c1sc(SC)c2c1CCC/C2=N/OC` it was “inactive”; in that of `COc1cnc(-c2ccccn2)nc1N(C)c1ccccc1`, “inactive”. As to `O=C(CCCCC(=O)Nc1ccc(F)cc1F)Nc1ccc(F)cc1F`, the outcome was inactive. In the case of `C/C(=N\Nc1nc(-c2ccccn2)nc2ccccc12)c1ccc(F)cc1` it was “inactive”; in that of `O=C(c1ccc(F)c(S(=O)(=O)N2CCOCC2)c1)N1CCN(c2ccc(F)cc2)CC1`, “inactive”. Consider `CC1=C(C(=O)OCCNC(=O)c2ccccc2O)C(c2ccccc2[N+](=O)[O-])C(C(=O)OCC2CCCO2)=C(C)N1` (stereo not drawn), for which the compound was classed as inactive. For the compound `COc1ccc(CN(C)C(=O)c2ccc(NS(=O)(=O)c3ccc(F)cc3)cc2)c(OC)c1OC`, the compound was classed as inactive. `CC[C@@H]1C/C=C\Cc2ccccc2[C@H](C(=O)C[C@@H](O)CC(C)=O)OC1=O`: the compound was called inactive.
